Assay results published in the supplement of paper PMC10849652.
Targets with a hit are over-represented here; the source holds about 8,800 in all. About 0.5% of all pairs of compound and target were hits.

How the values were obtained:
Assay in all cases: log2 fold change, soluble protein after heating vs DMSO (PISA); higher = thermal stabilisation; K562 lysate, 10 uM; active = over 0.2 and 3.5 SD of the protein, either way, in both replicates (recomputed)
[1] = compound: C1=CC=C(C=C1)[C@H](COC2=CC3=C(C=C2)NC(=O)N3)NC(=O)C4=CC=CN(C4=O)CC5=CC(=C(C=C5)F)F
Outline: (§1)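 Thermal stability, expressed as log-two fold change relative to solvent controls, is given from duplicates. Crude K562 extract in PBS pH 7.4 with 1 mM MgCl2, at 1 mg/mL protein, was treated with 10 μM compound for 30 min and heated in aliquots for 3 min across 48°C-58°C. After pooling, adjustment to 0.5% NP-40 at 4°C and centrifugation at 21,000xg for 90 min, supernatant protein was measured by TMTpro 16plex LC-MS/MS with channel sums equalised.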

[2] = compound: CC1=C(SC2=C1C(=N[C@H](C3=NN=C(N32)C)CC(=O)N)C4=CC=C(C=C4)Cl)C
Outline: as §1

[3] = compound: CC1=C2C(=CC=C1)N=C(N(C2=O)C3=CC=CC=C3C)CN4C=NC5=C(N=CN=C54)N
Outline: as §1

[4] = compound: Cc1sc2c(c1C)C(c1ccc(Cl)cc1)=N[C@@H](CC(=O)OC(C)(C)C)c1nnc(C)n1-2
Outline: as §1

[5] = compound: c1ccc([C@@H]2C[C@H]2NC2CCNCC2)cc1
Outline: as §1

Measured: log2 fold change

CIC (UniProt I3L2J0)
inactive: [1] -0.03 | [2] -0.034 | [3] -0.109 | [4] 0.042 | [5] -0.02

CUEDC2 (UniProt Q9H467)
inactive: [1] 0.074 | [2] 0.019 | [3] -0.017 | [4] 0.013 | [5] 0.11

CMPK2 (UniProt Q5EBM0)
inactive: [1] 0.008 | [2] 0.091 | [3] -0.024 | [4] 0.039 | [5] -0.098

CKS1B (UniProt P61024)
inactive: [1] 0.017 | [2] -0.074 | [3] -0.058 | [4] 0.108 | [5] 0.194

CXCL14 (UniProt O95715)
inactive: [1] 0.002 | [2] -0.088 | [3] 0.128

DNAJC1 (UniProt Q96KC8)
inactive: [1] -0.113 | [2] -0.021 | [3] 0.039 | [4] -0.011 | [5] 0.021

DPH5 isoform 5 (UniProt Q9H2P9)
inactive: [1] 0.047 | [2] -0.024 | [3] 0.021 | [4] -0.144 | [5] -0.118

CHMP4A isoform 2 (UniProt Q9BY43)
inactive: [1] 0.035 | [2] -0.009 | [3] 0.007 | [4] -0.022 | [5] -0.152

CLIP1 isoform 1 (UniProt P30622)
inactive: [1] 0.04 | [2] -0.008 | [3] -0.002 | [4] -0.028 | [5] -0.019

COQ8A (UniProt Q8NI60)
inactive: [1] 0.048 | [2] 0.065 | [3] 0.03 | [4] 0.007 | [5] 0

COPZ1 isoform 4 (UniProt P61923)
inactive: [1] -0.101 | [2] -0.04 | [3] 0.06 | [4] 0.057 | [5] 0.096

DIAPH3 (UniProt Q9NSV4)
inactive: [1] -0.09 | [2] 0.017 | [3] -0.035 | [4] 0.099 | [5] 0.195

CSNK1D (UniProt P48730)
inactive: [1] -0.027 | [2] 0.014 | [3] -0.127 | [4] -0.026 | [5] 0.025

CMBL (UniProt Q96DG6)
Chain of UniProt Q96DG6 (Q96DG6 whole entry, looked up): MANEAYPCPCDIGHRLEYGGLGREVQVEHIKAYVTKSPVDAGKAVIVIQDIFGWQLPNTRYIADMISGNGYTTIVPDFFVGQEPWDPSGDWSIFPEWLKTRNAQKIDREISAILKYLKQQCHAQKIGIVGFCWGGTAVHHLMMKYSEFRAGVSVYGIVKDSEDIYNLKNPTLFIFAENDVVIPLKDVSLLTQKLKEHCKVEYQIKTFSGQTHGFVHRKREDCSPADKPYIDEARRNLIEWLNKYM
inactive: [1] -0.01 | [2] -0.011 | [3] -0.027 | [4] -0.041 | [5] -0.078

CNIH4 (UniProt Q9P003)
inactive: [1] -0.355 | [2] -0.301 | [3] -0.017 | [4] 0.11

COL6A5 (UniProt A8TX70)
inactive: [1] 0.025 | [2] 0.052 | [3] 0.089 | [4] -0.061 | [5] -0.545

DCP2 (UniProt Q8IU60)
inactive: [1] 0.006 | [2] -0.001 | [3] 0.041 | [4] 0.026 | [5] 0.048

DDX4 (UniProt Q9NQI0)
Chain of UniProt Q9NQI0 (Q9NQI0 whole entry, looked up): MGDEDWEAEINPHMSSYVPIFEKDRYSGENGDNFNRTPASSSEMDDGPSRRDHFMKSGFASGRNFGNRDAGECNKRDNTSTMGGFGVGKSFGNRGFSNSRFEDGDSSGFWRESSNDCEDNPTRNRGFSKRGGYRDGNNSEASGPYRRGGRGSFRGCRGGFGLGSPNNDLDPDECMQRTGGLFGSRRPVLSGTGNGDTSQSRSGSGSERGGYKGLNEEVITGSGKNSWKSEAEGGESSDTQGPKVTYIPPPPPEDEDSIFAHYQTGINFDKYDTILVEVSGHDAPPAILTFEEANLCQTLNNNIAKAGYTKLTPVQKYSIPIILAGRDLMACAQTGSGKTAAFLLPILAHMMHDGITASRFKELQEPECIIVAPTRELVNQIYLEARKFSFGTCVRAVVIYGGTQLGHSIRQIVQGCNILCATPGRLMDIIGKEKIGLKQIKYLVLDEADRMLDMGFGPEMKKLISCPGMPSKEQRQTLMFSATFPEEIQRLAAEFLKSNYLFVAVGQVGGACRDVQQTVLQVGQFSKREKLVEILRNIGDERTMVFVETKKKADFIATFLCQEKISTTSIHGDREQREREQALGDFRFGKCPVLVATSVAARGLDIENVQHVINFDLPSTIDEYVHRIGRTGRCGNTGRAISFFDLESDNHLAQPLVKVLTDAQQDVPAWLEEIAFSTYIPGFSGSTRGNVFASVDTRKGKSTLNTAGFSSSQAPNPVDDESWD
inactive: [1] -0.047 | [2] 0.007 | [3] -0.004 | [4] 0.049 | [5] -0.265

DEF6 (UniProt Q9H4E7)
inactive: [1] -0.061 | [2] -0.05 | [3] -0.027 | [4] 0.036 | [5] -0.037

CLCN3 (UniProt P51790)
inactive: [1] 0.094 | [2] 0.014 | [3] 0.061 | [4] 0.063 | [5] 0.017

DPY19L3 (UniProt Q6ZPD9)
inactive: [1] 0.183 | [2] -0.131 | [3] -0.106

CSNK2A1 (UniProt P68400)
inactive: [1] -0.004 | [2] 0.012 | [3] -0.119 | [4] 0.034 | [5] 0.005

CWC22 (UniProt Q9HCG8)
inactive: [1] -0.033 | [2] 0.028 | [3] 0.034 | [4] 0.079 | [5] 0.237

DERA (UniProt Q9Y315)
inactive: [1] 0.025 | [2] 0.012 | [3] -0.051 | [4] 0.061 | [5] 0.209

CIC (UniProt I3L1Q4)
inactive: [1] 0.006 | [2] 0.225

CRABP2 (UniProt P29373)
inactive: [1] -0.057 | [2] -0.051 | [3] 0.055 | [4] -0.172 | [5] -0.001

CYP24A1 (UniProt Q07973)
inactive: [1] 0.02 | [2] 0.142 | [3] 0.096 | [4] -0.136 | [5] -0.262

CMTM3 (UniProt Q96MX0)
inactive: [1] 0.058 | [2] -0.097 | [3] -0.018 | [4] 0.015 | [5] -0.024

DIAPH1 (UniProt O60610)
inactive: [1] -0.005 | [2] 0.013 | [3] 0.015 | [4] 0.007 | [5] 0.023

CNST (UniProt Q6PJW8)
inactive: [1] 0.041 | [2] 0.019 | [3] -0.018 | [4] 0.004 | [5] -0.031

DCP1A (UniProt Q9NPI6)
inactive: [1] -0.011 | [2] -0.031 | [3] 0.025 | [4] 0.018 | [5] -0.026

DOCK10 (UniProt Q96BY6)
inactive: [1] 0.053 | [2] -0.018 | [3] 0.062 | [4] -0.109 | [5] -0.491

CSAD isoform 3 (UniProt Q9Y600)
inactive: [1] -0.081 | [2] 0.137

CHURC1 isoform 2 (UniProt Q8WUH1)
inactive: [1] 0.045 | [2] -0.05 | [3] -0.046 | [4] -0.014 | [5] -0.063

DARS (UniProt P14868)
inactive: [1] -0.01 | [2] 0.001 | [3] 0.037 | [4] 0.043 | [5] 0.025

CHORDC1 (UniProt Q9UHD1)
Chain of UniProt Q9UHD1 (Q9UHD1 whole entry, looked up): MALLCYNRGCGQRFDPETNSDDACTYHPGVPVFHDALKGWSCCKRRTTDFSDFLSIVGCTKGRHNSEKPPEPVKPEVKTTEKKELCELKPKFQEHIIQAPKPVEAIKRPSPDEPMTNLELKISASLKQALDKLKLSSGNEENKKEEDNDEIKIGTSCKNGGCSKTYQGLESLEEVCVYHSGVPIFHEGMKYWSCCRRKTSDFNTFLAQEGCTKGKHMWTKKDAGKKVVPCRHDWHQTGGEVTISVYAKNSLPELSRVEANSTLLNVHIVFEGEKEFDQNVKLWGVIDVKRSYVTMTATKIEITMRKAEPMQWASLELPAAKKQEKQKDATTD
inactive: [1] 0.025 | [2] 0.006 | [3] -0.01 | [4] 0.017 | [5] 0.037

DHFR (UniProt P00374)
inactive: [1] -0.024 | [2] 0.024 | [3] 0.016 | [4] 0.031 | [5] 0.021

CLCN3 isoform 2 (UniProt P51790)
inactive: [1] 0.033 | [2] 0.017 | [3] 0.053 | [4] -0.015 | [5] 0.033

CTPS1 (UniProt P17812)
inactive: [1] -0.02 | [2] -0.013 | [3] -0.029 | [4] -0.014 | [5] 0.023

COG4 (UniProt Q9H9E3)
Chain of UniProt Q9H9E3 (Q9H9E3 whole entry, looked up): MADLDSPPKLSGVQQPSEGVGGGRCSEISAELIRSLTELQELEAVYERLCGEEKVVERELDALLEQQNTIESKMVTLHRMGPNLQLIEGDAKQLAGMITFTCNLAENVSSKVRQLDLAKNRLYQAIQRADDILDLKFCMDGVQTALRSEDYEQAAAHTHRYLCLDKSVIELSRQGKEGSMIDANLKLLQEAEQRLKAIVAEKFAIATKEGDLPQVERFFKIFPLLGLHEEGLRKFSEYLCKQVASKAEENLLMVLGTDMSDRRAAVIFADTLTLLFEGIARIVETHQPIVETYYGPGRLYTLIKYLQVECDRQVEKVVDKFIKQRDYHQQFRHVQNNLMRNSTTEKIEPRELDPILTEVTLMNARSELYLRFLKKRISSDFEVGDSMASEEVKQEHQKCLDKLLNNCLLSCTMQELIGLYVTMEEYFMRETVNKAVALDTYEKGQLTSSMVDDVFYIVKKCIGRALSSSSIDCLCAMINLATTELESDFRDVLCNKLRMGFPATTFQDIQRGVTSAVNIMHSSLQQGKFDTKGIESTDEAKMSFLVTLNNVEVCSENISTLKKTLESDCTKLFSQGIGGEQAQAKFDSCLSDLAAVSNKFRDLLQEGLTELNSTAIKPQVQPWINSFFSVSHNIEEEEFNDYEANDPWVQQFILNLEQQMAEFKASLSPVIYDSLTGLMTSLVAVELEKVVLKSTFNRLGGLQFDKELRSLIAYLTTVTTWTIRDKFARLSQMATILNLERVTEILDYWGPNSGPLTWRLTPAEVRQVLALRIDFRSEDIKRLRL
inactive: [1] 0.005 | [2] 0.034 | [3] 0.096 | [4] -0.036 | [5] 0.011

DDX20 (UniProt Q9UHI6)
inactive: [1] -0.008 | [2] -0.064 | [3] -0.006 | [4] 0.027 | [5] 0.077

DCTN1 (UniProt Q14203)
inactive: [1] -0.018 | [2] -0.017 | [3] -0.009 | [4] 0 | [5] 0.034

CSNK1G3 (UniProt Q9Y6M4)
inactive: [1] -0.041 | [2] 0.017 | [3] -0.013 | [4] 0.006 | [5] -0.03

CTNND1 isoform 3 (UniProt O60716)
inactive: [1] -0.021 | [2] 0.035 | [3] 0.058 | [4] 0.036 | [5] 0.028

DNAJC3 (UniProt Q13217)
inactive: [1] 0.06 | [2] -0.073 | [3] -0.003 | [4] -0.01 | [5] 0.031

DDX39A (UniProt O00148)
inactive: [1] -0.022 | [2] -0.018 | [3] 0.02 | [4] -0.016 | [5] 0

CXXC1 isoform 2 (UniProt Q9P0U4)
inactive: [1] 0.006 | [2] 0.07 | [3] 0.032 | [4] -0.173 | [5] 0.029

CLASP2 isoform 3 (UniProt O75122)
inactive: [1] 0.002 | [2] -0.028 | [3] 0.079 | [4] -0.003 | [5] -0.061

CUX1 isoform 3 (UniProt P39880)
inactive: [1] -0.001 | [2] 0.024 | [3] 0.031 | [4] 0.025 | [5] 0.03

COQ9 (UniProt O75208)
inactive: [1] -0.102 | [2] -0.069 | [3] 0.026 | [4] 0.015 | [5] 0.08

CORO1A (UniProt P31146)
inactive: [1] -0.024 | [2] 0.021 | [3] 0.004 | [4] 0.078 | [5] -0.019

CMIP (UniProt Q8IY22)
inactive: [1] -0.012 | [2] -0.006 | [3] -0.002 | [4] -0.029 | [5] 0.032

DENND4A isoform 2 (UniProt Q7Z401)
inactive: [1] -0.02 | [2] 0.028 | [3] -0.007 | [4] 0.039 | [5] -0.064

DMXL1 (UniProt Q9Y485)
Chain of UniProt Q9Y485 (Q9Y485 whole entry, looked up): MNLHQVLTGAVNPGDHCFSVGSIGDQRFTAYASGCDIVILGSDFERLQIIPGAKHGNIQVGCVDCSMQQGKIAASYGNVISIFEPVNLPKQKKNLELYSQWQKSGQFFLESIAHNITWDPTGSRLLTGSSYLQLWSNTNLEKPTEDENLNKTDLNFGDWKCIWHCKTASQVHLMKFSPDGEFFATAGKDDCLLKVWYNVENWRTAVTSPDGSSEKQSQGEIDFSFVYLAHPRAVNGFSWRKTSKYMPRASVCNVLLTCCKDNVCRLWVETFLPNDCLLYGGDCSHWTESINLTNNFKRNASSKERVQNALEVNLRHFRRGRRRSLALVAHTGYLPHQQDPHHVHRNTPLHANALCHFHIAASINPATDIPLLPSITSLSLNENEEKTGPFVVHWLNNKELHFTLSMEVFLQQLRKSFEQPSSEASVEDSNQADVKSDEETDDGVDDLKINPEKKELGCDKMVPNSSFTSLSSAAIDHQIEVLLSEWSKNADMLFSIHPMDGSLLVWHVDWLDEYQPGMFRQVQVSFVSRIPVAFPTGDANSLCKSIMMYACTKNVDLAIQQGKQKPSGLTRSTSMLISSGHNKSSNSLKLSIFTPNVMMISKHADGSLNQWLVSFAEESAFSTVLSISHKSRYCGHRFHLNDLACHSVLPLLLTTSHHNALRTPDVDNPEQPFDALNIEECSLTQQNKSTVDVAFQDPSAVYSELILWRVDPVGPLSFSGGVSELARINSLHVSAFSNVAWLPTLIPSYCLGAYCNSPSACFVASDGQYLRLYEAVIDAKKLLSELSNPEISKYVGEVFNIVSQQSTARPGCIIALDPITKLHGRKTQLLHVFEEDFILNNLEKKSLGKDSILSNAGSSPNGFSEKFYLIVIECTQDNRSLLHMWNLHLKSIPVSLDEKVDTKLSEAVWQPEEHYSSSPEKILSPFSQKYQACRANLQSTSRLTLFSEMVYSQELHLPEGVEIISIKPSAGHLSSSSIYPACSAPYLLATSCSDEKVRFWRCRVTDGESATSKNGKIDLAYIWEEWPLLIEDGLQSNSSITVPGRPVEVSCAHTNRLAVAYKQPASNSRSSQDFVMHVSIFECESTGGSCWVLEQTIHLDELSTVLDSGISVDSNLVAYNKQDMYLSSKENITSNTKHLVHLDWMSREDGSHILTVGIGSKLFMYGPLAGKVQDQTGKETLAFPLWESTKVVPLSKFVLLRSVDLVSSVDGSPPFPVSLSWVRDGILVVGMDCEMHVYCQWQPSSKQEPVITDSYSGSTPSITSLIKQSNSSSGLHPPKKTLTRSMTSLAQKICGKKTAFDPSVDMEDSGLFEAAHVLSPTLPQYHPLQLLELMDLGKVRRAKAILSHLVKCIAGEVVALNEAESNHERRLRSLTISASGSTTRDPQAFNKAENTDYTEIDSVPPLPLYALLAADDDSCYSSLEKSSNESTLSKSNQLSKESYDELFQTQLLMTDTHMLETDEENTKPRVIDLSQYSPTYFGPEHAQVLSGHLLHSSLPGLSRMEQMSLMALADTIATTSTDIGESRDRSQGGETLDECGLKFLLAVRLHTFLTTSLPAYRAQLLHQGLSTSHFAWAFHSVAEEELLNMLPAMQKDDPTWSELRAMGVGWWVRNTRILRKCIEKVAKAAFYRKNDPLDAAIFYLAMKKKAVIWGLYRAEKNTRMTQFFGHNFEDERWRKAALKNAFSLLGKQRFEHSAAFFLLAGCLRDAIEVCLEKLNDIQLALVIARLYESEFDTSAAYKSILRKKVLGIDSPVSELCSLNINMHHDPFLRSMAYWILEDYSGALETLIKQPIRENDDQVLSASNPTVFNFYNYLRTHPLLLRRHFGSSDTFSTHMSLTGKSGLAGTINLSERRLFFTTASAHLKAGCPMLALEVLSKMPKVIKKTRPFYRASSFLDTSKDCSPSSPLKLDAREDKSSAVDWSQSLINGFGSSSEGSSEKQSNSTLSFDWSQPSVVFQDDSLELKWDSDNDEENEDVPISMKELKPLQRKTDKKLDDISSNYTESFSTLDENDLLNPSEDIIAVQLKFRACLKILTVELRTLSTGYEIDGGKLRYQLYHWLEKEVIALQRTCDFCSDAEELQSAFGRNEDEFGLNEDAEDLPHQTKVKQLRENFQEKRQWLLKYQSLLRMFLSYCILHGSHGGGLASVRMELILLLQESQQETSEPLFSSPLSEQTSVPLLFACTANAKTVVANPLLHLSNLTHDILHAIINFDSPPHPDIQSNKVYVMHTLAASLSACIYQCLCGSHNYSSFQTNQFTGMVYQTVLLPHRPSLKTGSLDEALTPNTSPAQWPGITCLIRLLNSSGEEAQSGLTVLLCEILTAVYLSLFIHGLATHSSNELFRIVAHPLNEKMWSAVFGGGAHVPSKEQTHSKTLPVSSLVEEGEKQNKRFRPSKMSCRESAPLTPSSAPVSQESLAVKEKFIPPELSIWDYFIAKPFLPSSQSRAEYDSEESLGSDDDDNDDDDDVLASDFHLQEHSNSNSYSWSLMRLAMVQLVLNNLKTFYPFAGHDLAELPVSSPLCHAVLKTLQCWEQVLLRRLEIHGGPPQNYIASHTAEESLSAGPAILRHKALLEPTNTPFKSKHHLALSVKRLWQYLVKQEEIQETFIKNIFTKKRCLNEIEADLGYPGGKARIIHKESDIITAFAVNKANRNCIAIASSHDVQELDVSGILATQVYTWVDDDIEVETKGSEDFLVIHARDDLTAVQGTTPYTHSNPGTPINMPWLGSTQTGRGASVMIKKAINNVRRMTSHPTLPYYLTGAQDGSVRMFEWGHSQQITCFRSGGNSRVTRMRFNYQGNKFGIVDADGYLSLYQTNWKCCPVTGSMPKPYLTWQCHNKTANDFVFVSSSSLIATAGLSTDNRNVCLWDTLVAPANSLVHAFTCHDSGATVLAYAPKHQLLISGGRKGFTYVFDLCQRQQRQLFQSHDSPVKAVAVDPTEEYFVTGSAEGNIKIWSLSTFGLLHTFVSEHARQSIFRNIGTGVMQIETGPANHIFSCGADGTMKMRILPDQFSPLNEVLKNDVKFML
inactive: [1] 0.011 | [2] 0.01 | [3] 0 | [4] -0.005 | [5] 0.016
